Experimental data: PubChem BioAssay (NCI)
Compounds without any hit were thinned out: in the full panel of roughly 83,000, 20% have a hit.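 Step 1: grow cells in 96-well plates. Step 2: add test compound at a single concentration. Step 3: incubate 48 h. Step 4: record percent growth.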 Calls of active or inactive are those of the source. How the source made its calls: active means growth percent below 10; inactive means the rest.

Columns and labels:
Experiment in all cases: NCI-60 one-dose screen, 48 h (100 = growth as untreated, 0 = no growth, -100 = all killed)
[1] = system: NCI-H23 lung; settings: 10 µM unless noted
[2] = system: 786-0 renal; settings: 10 µM unless noted
[3] = system: DU-145 prostate; settings: 10 µM unless noted
[4] = system: MDA-MB-231 breast; settings: 10 µM unless noted
[5] = system: SF-268 CNS; settings: 10 µM unless noted
[6] = system: SF-539 CNS; settings: 10 µM unless noted
[7] = system: M14 melanoma; settings: 10 µM unless noted
[8] = system: HCT-15 colon; settings: 10 µM
[9] = system: UACC-62 melanoma; settings: 10 µM unless noted
[10] = system: LOX IMVI melanoma; settings: 10 µM unless noted
[11] = system: SK-MEL-28 melanoma; settings: 10 µM unless noted
[12] = system: ACHN renal; settings: 10 µM unless noted
[13] = system: OVCAR-5 ovarian; settings: 10 µM unless noted
[14] = system: OVCAR-3 ovarian; settings: 10 µM unless noted
[15] = system: NCI/ADR-RES ovarian; settings: 10 µM unless noted
[16] = system: T-47D breast; settings: 10 µM unless noted
[17] = system: MDA-MB-435 melanoma; settings: 10 µM unless noted
[18] = system: SW-620 colon; settings: 10 µM unless noted
[19] = system: MCF7 breast; settings: 10 µM unless noted
[20] = system: KM12 colon; settings: 10 µM unless noted

Measured: growth

CC(/C=N/N=C(N)N)=N/N=C(N)N
inactive: [1] 95.3% | [2] 70.4% | [3] 93.9% | [4] 102% | [5] 72.9% | [6] 73.9% | [7] 92.4% | [8] 98% | [9] 93.6% | [10] 88.9% | [11] 96.4% | [12] 94.5% | [13] 84.4% | [14] 79.8% | [15] 74.3% | [16] 60.1% | [17] 100% | [18] 98.5% | [19] 98.1% | [20] 73.1%

CC(C)(C)N(Cc1ccccc1)N=O
inactive: [1] 102% | [2] 99% | [3] 107% | [4] 91.9% | [5] 108% | [6] 99% | [7] 103% | [8] 103% | [9] 103% | [10] 93.7% | [11] 106% | [12] 104% | [13] 98.4% | [14] 118% | [15] 113% | [16] 97.3% | [17] 102% | [18] 101% | [19] 97.7% | [20] 104%

CNC(=O)O/N=C(/C)c1ccc(Cl)cc1
inactive: [2] 90.7% | [3] 114% | [4] 120% | [5] 110% | [6] 125% | [7] 98.7% | [9] 114% | [10] 106% | [11] 105% | [12] 129% | [13] 111% | [14] 114% | [15] 109% | [16] 91.8% | [17] 98.3% | [18] 117% | [19] 96.6% | [20] 114%

O=C(O)c1nn(Cc2ccc(Cl)cc2)c2ccccc12
inactive: [1] 105% | [2] 108% | [3] 120% | [4] 107% | [5] 109% | [6] 102% | [7] 107% | [8] 102% | [9] 102% | [10] 101% | [11] 119% | [12] 117% | [13] 108% | [14] 132% | [15] 112% | [16] 104% | [17] 116% | [18] 105% | [19] 99.7% | [20] 109%

O=[N+]([O-])c1ccc2cnn(CSP(=S)(c3ccccc3)c3ccccc3)c2c1
active: [17] -20.9%
inactive: [1] 67.4% | [2] 88.3% | [3] 105% | [4] 51.8% | [5] 79.9% | [6] 82.7% | [7] 58.1% | [8] 48.1% | [9] 43% | [10] 65% | [11] 74.1% | [12] 74.8% | [13] 96.7% | [14] 71.6% | [15] 49.8% | [16] 69.5% | [18] 31.7% | [19] 26.8% | [20] 63.7%

[N-]=[N+]=NC(C(=O)O)c1ccccc1 (stereo unspecified)
inactive: [1] 99.2% | [2] 103% | [3] 116% | [4] 110% | [5] 118% | [6] 93.9% | [7] 101% | [8] 101% | [9] 117% | [10] 100% | [11] 105% | [12] 100% | [13] 102% | [14] 118% | [15] 107% | [16] 103% | [17] 99.9% | [18] 107% | [19] 88.2% | [20] 111%

O=S(=O)(F)c1ncnc2nc[nH]c12
inactive: [1] 95.5% | [2] 97.6% | [4] 93.9% | [5] 70% | [6] 88.1% | [7] 100% | [8] 98.3% | [9] 89.8% | [10] 85.8% | [11] 97% | [12] 98.1% | [13] 90.7% | [14] 60.7% | [15] 93.8% | [16] 91.3% | [17] 100% | [18] 95.4% | [19] 84.1% | [20] 81.8%

Oc1ccc(Br)cc1CN1CCN(Cc2ccc(Cl)cc2)CC1
inactive: [1] 91.1% | [2] 107% | [3] 88.5% | [4] 49.2% | [5] 64.2% | [6] 92.9% | [7] 85.9% | [8] 59.7% | [9] 50.7% | [10] 19.7% | [11] 88.2% | [12] 83.3% | [13] 97.7% | [14] 67.8% | [15] 82.2% | [16] 65.1% | [17] 12.8% | [18] 73.1% | [19] 34.5% | [20] 64.9%

NC(=O)C(Cl)Cl
inactive: [1] 108% | [2] 107% | [3] 108% | [4] 111% | [5] 102% | [6] 107% | [7] 112% | [8] 97.6% | [9] 105% | [11] 112% | [12] 104% | [13] 101% | [14] 110% | [15] 114% | [16] 103% | [17] 103% | [18] 113% | [19] 92.8% | [20] 110%

COc1ccccc1N1CCN(CCc2c[nH]c3cc4c(cc23)OCO4)CC1
inactive: [1] 71.9% | [2] 79% | [3] 103% | [4] 79.8% | [5] 91.6% | [6] 77.8% | [7] 68.9% | [8] 68% | [9] 69.2% | [10] 60.4% | [11] 94.2% | [12] 77.7% | [13] 60.2% | [14] 91.2% | [15] 86% | [16] 83.1% | [17] 78% | [18] 88.6% | [19] 78.7% | [20] 84%

NC(=O)OCC(CO)(c1ccccc1)c1ccccc1
inactive: [2] 96.7% | [3] 104% | [4] 114% | [5] 101% | [6] 96.8% | [7] 99.5% | [8] 98.8% | [9] 115% | [10] 98.7% | [11] 112% | [12] 98.1% | [13] 95.3% | [14] 100% | [15] 108% | [16] 97.3% | [17] 101% | [18] 107% | [19] 99.3% | [20] 96.6%

CN1CCN(C(=O)COc2ccc(/C=C3\CC4C5CC=C6CC(Cl)CCC6(C)C5CCC4(C)C3=O)cc2)CC1 (stereo unspecified)
inactive: [1] 71.2% | [2] 70.2% | [3] 64.9% | [4] 75.2% | [5] 73.2% | [6] 93.6% | [8] 54.4% | [9] 90% | [10] 23.5% | [11] 103% | [12] 80.1% | [13] 99.7% | [14] 76.1% | [15] 69.2% | [16] 71.2% | [17] 56.6% | [18] 40.4% | [19] 83.9% | [20] 72.9%
active: [7] -13%

N#Cc1ncc(/N=C/c2ccc(N(CCCl)CCCl)cc2)s1
inactive: [1] 58.2% | [2] 29% | [3] 49.2% | [4] 94.5% | [5] 65.5% | [6] 40.7% | [7] 86.8% | [8] 50.6% | [9] 32% | [10] 61.3% | [11] 102% | [12] 33.8% | [13] 100% | [14] 78.5% | [15] 70.8% | [16] 64.2% | [17] 87.8% | [18] 79.4% | [19] 48.7% | [20] 95.3%

O=C(O)CNC(=O)c1ccccc1
inactive: [2] 100% | [3] 119% | [4] 110% | [5] 107% | [6] 89% | [7] 99.4% | [8] 98% | [9] 103% | [10] 95.9% | [11] 107% | [12] 102% | [13] 98.6% | [14] 105% | [15] 101% | [16] 104% | [17] 100% | [18] 99.7% | [19] 104% | [20] 105%

CC[C@@]1(C2O[C@@H](C3O[C@@](O)(CC)[C@H](C)C[C@@H]3C)C[C@@H]2C)CC[C@H]([C@]2(C)CCC3(C[C@H](O)[C@@H](C)[C@@H]([C@H](C)[C@@H](OC)[C@H](C)C(=O)O)O3)O2)O1 (stereo partly specified)
inactive: [1] 16.5% | [3] 44.9% | [5] 22.4% | [6] 12.6% | [8] 11.5% | [11] 29.5% | [12] 32% | [13] 43.9% | [14] 11% | [15] 31.1% | [16] 30.2% | [18] 11.3% | [20] 20.6%

N#CC1c2ccccc2C=CN1C(=O)c1ccc(N(CCCl)CCCl)cc1 (stereo unspecified)
inactive: [1] 89.3% | [2] 107% | [3] 111% | [4] 92.9% | [5] 95.9% | [6] 101% | [7] 116% | [8] 81.4% | [9] 71.7% | [10] 90.4% | [11] 94.6% | [12] 86.9% | [13] 98.6% | [14] 88.6% | [15] 83.4% | [16] 65.3% | [17] 79.4% | [18] 105% | [19] 83.5% | [20] 98%

CC1(C)CC(=O)CC(C)(C)N1N=O
inactive: [1] 102% | [2] 109% | [3] 107% | [4] 109% | [5] 106% | [6] 94.3% | [7] 102% | [8] 98.1% | [9] 104% | [10] 97.1% | [11] 109% | [12] 103% | [13] 104% | [14] 101% | [15] 100% | [16] 97.3% | [17] 112% | [19] 97.9% | [20] 99.1%
